A selection: hits, their analogues and other compounds. The true share with any hit is near 1.4%.
NPR1 activator: GC-A (human) enzyme activation | AID 1671463 | HEK293 GC-A cells, cGMP TR-FRET, EC30 ANP; 0% at EC30 ANP, 100% saturating ANP | 370,000 compounds, 0.14% hits | activation, % at 10 µM; in the data active = activation above about 40%
A3G deaminase: APOBEC3G (human) deaminase inhibition | Q9HC16 | AID 493012 | 330,000 compounds, 0.28% hits | recombinant A3G, ssDNA deamination FAM/TAMRA fluorescence | inhibition, % at 20 µM;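 active = inhibition of at least 40% at 20 µM, with no more than 30% in the related APOBEC3A deaminase screen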;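 also: plate controls were DMSO wells with A3G for no effect and wells lacking A3G enzyme for full effect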
Target sequence (Q9HC16 whole entry, looked up): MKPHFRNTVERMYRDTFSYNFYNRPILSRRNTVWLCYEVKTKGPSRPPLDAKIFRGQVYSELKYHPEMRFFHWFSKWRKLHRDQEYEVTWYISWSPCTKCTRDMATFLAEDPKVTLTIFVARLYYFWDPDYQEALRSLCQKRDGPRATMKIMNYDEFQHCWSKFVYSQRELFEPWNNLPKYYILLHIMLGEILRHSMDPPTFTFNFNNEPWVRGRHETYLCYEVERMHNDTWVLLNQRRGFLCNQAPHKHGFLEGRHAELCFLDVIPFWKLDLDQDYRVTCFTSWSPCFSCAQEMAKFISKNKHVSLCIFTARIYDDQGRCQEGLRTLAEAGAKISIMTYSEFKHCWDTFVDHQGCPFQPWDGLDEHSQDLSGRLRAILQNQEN
FAS TE block: FAS thioesterase (human) inhibition | P49327 | recombinant FAS-TE, OMFH fluorogenic substrate, fluorescence endpoint | inhibition, % at 15 µM | 360,000 compounds, 0.67% hits | AID 602261;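 active = compounds whose normalised, plate-corrected inhibition of enzyme fluorescence in the single-dose primary screen is 50% or more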;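 also: 0% = DMSO with enzyme and 100% = substrate without enzyme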
GC-B act: GC-B (human) receptor activation; P20594; HEK293-GC-B cells, CNP EC30, cGMP TR-FRET; 0% at EC30 CNP, 100% saturating CNP; activation, % at 10 µM; 370,000 compounds, 0.11% hits; AID 1920062;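 active = activation at 10 µM reaching about 35% in either raw or pattern-adjusted values, limit read from the data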
APOBEC3A inh: blocks human APOBEC3A ssDNA deamination. recombinant A3A, FAM/TAMRA ssDNA deamination fluorescence. AID 493011. P31941. 330,000 compounds, 0.41% hits. inhibition, % at 20 µM;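 active = at least 40% inhibition at 20 µM here, with at most 30% in a related deaminase screen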;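 also: plate controls were A3A with DMSO for no effect and wells lacking A3A enzyme for full effect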
Target sequence (P31941 whole entry, looked up): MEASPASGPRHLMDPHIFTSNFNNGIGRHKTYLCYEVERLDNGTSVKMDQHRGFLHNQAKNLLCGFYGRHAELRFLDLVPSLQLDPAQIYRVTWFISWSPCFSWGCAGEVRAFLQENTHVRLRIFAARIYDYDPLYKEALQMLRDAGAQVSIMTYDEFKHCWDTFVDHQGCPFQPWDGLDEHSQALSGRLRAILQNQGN
FAS-TE conf: confirmation of human fatty acid synthase thioesterase inhibitors; recombinant FAS-TE, OMFH fluorogenic substrate, fluorescence; AID 624325; 2,300 compounds, 45% hits; inhibition, % at 15 µM; shares compounds with FAS TE block;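 active = compounds inhibiting the enzyme by at least 50% at 15 µM in any one of the replicates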;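 also: 0% = enzyme with DMSO only and 100% = wells lacking enzyme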
The depositor's hits bear a star; x = no result shown.

SMILES	NPR1 activator	A3G deaminase	FAS TE block	GC-B act	APOBEC3A inh	FAS-TE conf
c1ccc(Cc2cnc(N3CCN(Cc4cccc(-c5ccsc5)n4)CC3)nc2)cc1	-1.1	x	x	4.7	x	x
O=S(=O)(c1ccc(Cl)cc1)N1CCN=C1SCc1cccc(Cl)c1	-6.7	-4.0	51.3*	-8.5	-0.2	14.3
CCn1c(C)nc2cc(S(=O)(=O)C(F)F)ccc21	1.2	15.9	0.3	6.0	5.8	x
COc1ccccc1CCn1cnc(-c2cccc(F)c2)c1C(C)C	-2.0	x	x	3.3	x	x
COc1ccccc1/C=C/C1(C(=O)NC2CCCC2)CC(=O)N1c1ccccc1 (stereo not drawn)	-19.6	-4.8	16.4	-12.2	2.3	x
Cc1cccn2c(=O)c(/C=C(\C#N)S(=O)(=O)c3ccccc3)c(N3CCN(Cc4ccccc4)CC3)nc12	0.3	-8.2	13.7	-4.3	-5.3	x
CN(C(=O)c1cccc(NC(=O)Cc2ccc(NC(=O)C3CCCN(S(=O)(=O)c4cccc([N+](=O)[O-])c4)C3)cc2)c1)C1CCCCC1 (stereo not drawn)	-0.2	x	73.1*	-2.7	x	16.0
N#C/C(=C/c1ccc2c(c1)OCO2)C(=O)NCCc1c[nH]c2ccccc12	-4.4	-4.9	52.0*	3.4	-3.6	33.8
C=CCn1c(-c2ccccc2)n[nH]c1=S	-1.2	23.2	-6.4	-0.6	-3.1	x
CC(/C=C1\SC(=S)N(c2ccc(C(=O)O)cc2)C1=O)=C\c1ccccc1	-2.9	-3.1	90.3*	0.8	-1.0	14.3
S=C(Nc1ccccc1Cl)OCCN1CCCC12CCC(c1ccccc1)CC2 (stereo not drawn)	-2.0	x	x	0.2	x	x
O=S(=O)(c1ccc(F)cc1)N1CCCC(c2nc(-c3ccc(F)cc3)no2)C1 (stereo not drawn)	2.5	-12.9	58.3*	3.7	-1.7	23.4
COC(=O)[C@H]1C[C@@]2(Oc3ccc(Br)cc3)c3ccccc3N(C(=O)OC(C)(C)C)[C@H]2N1C(=O)OC(C)(C)C	-20.9	x	x	-18.9	x	x
Cc1ccc(CN2CC(N3CCC[C@@H]3C)CS2(=O)=O)cc1 (stereo partly drawn)	0.9	x	x	4.5	x	x
C[C@H]1[C@@H](OC(=O)Nc2ccccc2C(F)(F)F)CC[C@@]23CCCN2C(=O)CCC[C@@H]13	0.3	x	x	-2.4	x	x
Cc1ccc(C(=O)c2cnc3cc4c(cc3c2S(=O)(=O)c2ccccc2)OCCO4)cc1	-2.2	-13.3	71.5*	-8.1	0.5	21.3
Cc1ccc(NC(=S)NCc2ccccc2)cc1[N+](=O)[O-]	7.9	-0.9	64.2*	-4.2	4.2	38.2
COc1ccccc1N1CCN(C(=O)C(C)NC(=O)c2cccc([N+](=O)[O-])c2)CC1 (stereo not drawn)	3.7	-6.7	80.4*	1.1	-1.7	85.8*
COc1cc(/C=N/NC(=O)Cc2ccccc2)ccc1Oc1ccc([N+](=O)[O-])cc1[N+](=O)[O-]	-1.6	-2.5	58.7*	0.8	7.2	13.5
Cc1nn(CCc2nn[nH]n2)c2nc(-c3ccc(C4CCCCC4)cc3)cc(C(F)(F)F)c12	-4.4	-7.5	69.2*	-2.4	-4.0	13.5
Cc1ccc(Cl)cc1N1CCN(C(=O)C2CCN(S(=O)(=O)c3cccnc3)CC2)CC1	-7.1	-1.2	50.0*	-0.1	0.3	21.8
CCOC(=O)Cc1nc(N2CCN(C(=O)C3CCCO3)CC2)c2c(C)c(C(=O)OCC)sc2n1 (stereo not drawn)	2.4	x	x	-0.4	x	x
O=C(Cn1nc(-c2ccccc2)c2ccccc2c1=O)Nc1ccc(O)cc1	2.3	-6.1	-3.3	1.5	-6.5	x
Cc1ccc(S(=O)(=O)N(C)C[C@@H]2Oc3ccc(NC(=O)Nc4cccc5ccccc45)cc3C(=O)N([C@H](C)CO)C[C@H]2C)cc1	0.6	-5.6	67.1*	0.5	-0.3	7.4
CCOC(=O)[C@@H]1[C@H]2COc3ccccc3[C@@H]2N2C(=O)N(c3ccc(C)cc3)C(=O)[C@@]12C	-0.7	-5.0	-3.7	4.5	0.1	x
SMILES	NPR1 activator	A3G deaminase	FAS TE block	GC-B act	APOBEC3A inh	FAS-TE conf
c1ccc(C2c3c(ccc4ccccc34)Oc3ncn4nc(-c5ccco5)nc4c32)cc1 (stereo not drawn)	0.6	-4.5	77.1*	-1.2	-2.0	15.7
COc1ccc(C2c3c(ccc4ccccc34)Oc3ncn4nc(-c5ccco5)nc4c32)cc1 (stereo not drawn)	8.1	-6.1	72.1*	13.5	-2.0	13.7
CCOC1=C2[C@H]([C@H]3C(=O)N(c4ccccc4)C(=O)[C@H]3C1)[C@@H](C(C)C)N(S(=O)(=O)c1ccc(C)cc1)[C@H]2c1ccccc1	0.6	x	57.6*	3.2	x	21.1
CCn1cc(C(=O)NC(C)CCc2ccccc2)c(=O)c2cc(S(=O)(=O)N(C)C)ccc21 (stereo not drawn)	-7.5	-5.0	62.8*	-6.0	-2.5	27.7
O=C(NC12CC3CC(CC(C3)C1)C2)c1cc([N+](=O)[O-])ccc1Cl	-3.5	-5.7	59.3*	0.6	-6.2	25.9
O=P(c1ccccc1)(c1ccccc1)c1cnc2ccccn12	-2.5	x	x	-4.2	x	x
CCn1cc(C(=O)NCc2ccc3c(c2)OCO3)c(=O)c2cc(S(=O)(=O)N(C)C)ccc21	-2.6	-0.5	57.4*	-0.6	1.3	42.1*
CCN(CC)S(=O)(=O)c1ccc(-n2cnc3cc(C)c(C)cc32)nc1	-6.0	-10.3	57.0*	-5.6	-4.2	60.7*
COc1ccc2c(CC(=O)Nc3ccc(OC)c(S(=O)(=O)N4CCOCC4)c3)coc2c1	-5.0	-4.8	-2.8	2.8	-1.6	x
COc1ccc2cc3cc(C(=O)N4CCCCCC4)oc3nc2c1	x	-1.2	74.3*	x	37.9	55.7*
CC(C)CC(=O)NC(NC(=O)CC(C)C)c1cccc([N+](=O)[O-])c1	-3.2	-2.7	3.4	4.4	-0.8	x
Cc1ccc(-n2c(SCC(=O)c3c(N)n(C)c(=O)n(C)c3=O)nc3sc4c(c3c2=O)CCCC4)c(C)c1	1.5	-2.4	52.1*	2.4	2.6	3.0
C[C@@H]1CNCCN1c1ccc(N2CCS(=O)(=O)CC2)c(C#N)c1	-3.8	x	x	-0.6	x	x
Cc1[nH]n(-c2ccc(Cl)cc2)c(=O)c1C=Nc1ccc(S(=O)(=O)N2CCOCC2)cc1	9.5	-1.4	63.2*	-7.4	-0.4	16.1
COC(=O)c1ccc(CSc2nc(C(F)F)cc(C)c2C#N)o1	5.5	-5.8	53.0*	2.3	12.6	42.8*
Cc1cccn2c(=O)c3cc(C#N)c(=NC(=O)c4cccs4)n(CC(C)C)c3nc12	4.2	-8.5	16.2	3.4	-0.7	x
